Rows were chosen to be rich in hits. Some 19% of all compounds tested hit in one or more screens of this group.
Shiga inhibitor – Shiga toxin inhibition | Vero cells, Shiga toxin protein synthesis inhibition reporter | inhibition, % at 38.7 µM | 9.2% of 290,000 active; in the data active means inhibition mostly above about 28%, no sharp cut-off; inactive means mostly below about 43%
AMA1 RON2 block – inhibitors of Plasmodium falciparum AMA1-RON2 interaction; AlphaScreen AMA1-biotinylated RON2 peptide binding; Potency, µM (titrated, usually from 58.2 µM), actives largely listed as inhibitors; 0.2% of 360,000 active; AID 720542; further: nearly all actives have a fitted effect of over 45% in size
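AMA1 (3D7) with his tag at 25 nM final met compounds first, then biotinylated RON2 peptide at 25 nM; detection used donor plus acceptor beads, 10 µg/mL apiece, read by AlphaScreen after 30 min at room temperature.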
CHX counter-1 – counter-screen hit for Shiga toxin inhibitors, cycloheximide; cell reporter, cycloheximide protein synthesis inhibition counterscreen; 12% of 300,000 active; max response, %; in the data active means max response mostly above about 13%, no sharp cut-off; inactive means mostly below about 14%; further: read at 38.3 µM for the half of the compounds with a filed dose
Pf growth 96h – P. falciparum growth inhibition at 96 hours. P. falciparum luciferase reporter growth, 96 h. 6.9% of 320,000 active. Potency, µM (titrated, usually from 28.7 µM), usual class: inhibitors
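Luminescence readout: decreased luciferase signal marks inhibited growth of reporter-expressing P. falciparum in infected red cells (2% hematocrit, 0.05% parasitemia final), exposed to compound two generations (96 h, 37 C, 5% CO2).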
SARS PLpro yeast – inhibitors of SARS-CoV papain-like protease in yeast; S. cerevisiae expressing SARS-CoV PLpro, growth rescue; Potency, µM (series often up to 32.9 µM), usual class: activators; 0.19% of 330,000 active; AID 485353; calls by dose curve; further: nearly all actives have a fitted effect of over 55% in size
Pf growth 48h – P. falciparum growth inhibition at 48 hours (one generation). P. falciparum luciferase growth in erythrocytes, 48 h. Potency, µM (doses to about 28.7 µM), hits mostly inhibitors. 5.9% of 310,000 active. AID 504832
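In quantitative HTS format, infected erythrocytes bearing luciferase-reporter parasites were treated for a single generation at 37 C. Luminescence after adding detection reagent served as the growth measure.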
CHX counter-2 – counter-screen for Shiga toxin inhibitors: cycloheximide protein synthesis block; shares compounds with Shiga inhibitor; Cycloheximide counterscreen, protein synthesis reporter, Shiga toxin assay; Potency, µM (top dose mostly 38.3 µM), actives largely listed as activators; 3% of 510 active; AID 2318; calls by dose curve
Of the large screens only hits and unclear results are named; the others gave an inactive call (follow-up assays come after a bar, where shown); ! = not confirmed by another sample. Unless noted, the call rests on the fitted dose curve; in most records, active means well fitted curve in the direction sought with a large enough effect; inconclusive means small, poorly fitted or top-dose-only effect, or another doubt; inactive means no such curve, though single readings can be large; an effect the other way counts as inactive or inconclusive.

COc1ccc(OC)c(NC(=O)Cc2coc3ccc(C)cc23)c1	none (no result: Pf growth 96h)
O=C(COc1ncnc2ccccc12)NCCC1=CCCCC1	Shiga inhibitor 40.6 | CHX counter-2 inactive
COc1ccc2cc(C(=O)NCc3ccccc3)[nH]c2c1	Shiga inhibitor 31.3 | CHX counter-2 inconclusive
CCCCCCn1cc(CN2CC(N(C)C)CS2(=O)=O)nn1 (stereo not drawn)	none (no result: Shiga inhibitor, CHX counter-1, Pf growth 96h, SARS PLpro yeast, Pf growth 48h)
O=C(Cc1ccccc1)NCCSCc1ccco1	none (no result: Pf growth 48h)
COc1ccc(NC(=O)CN(C)CC(=O)Nc2cccc(S(=O)(=O)N(C)c3ccccc3)c2)cc1	Pf growth 96h inconclusive, Pf growth 48h inconclusive
Cc1noc(C)c1C(=O)Nc1ccc(F)cc1F	none (no result: Pf growth 96h)
CCOc1cc(S(=O)(=O)N2CCN(Cc3ccccc3)CC2)ccc1Br	Shiga inhibitor 136.1 (no result: SARS PLpro yeast) | CHX counter-2 inactive
Cc1ccc(NC(=O)c2ccc(Cn3cc(Br)cn3)o2)cc1	Shiga inhibitor 38.3 | CHX counter-2 inactive
O=C1S/C(=C/c2ccccc2F)C(=O)N1CCN=C1NS(=O)(=O)c2ccccc21	none
O=C(O)c1ccn(Cn2cnc3ccccc32)n1	Shiga inhibitor 27 | CHX counter-2 inactive
CN1CC(c2ccccn2)C2(SC(=S)N(Cc3ccccc3)C2=O)C12C(=O)Nc1ccccc12 (stereo not drawn)	Shiga inhibitor 71, AMA1 RON2 block inconclusive, Pf growth 96h inconclusive, Pf growth 48h inconclusive | CHX counter-2 inactive
N/C(=N\OC(=O)CCc1ccccc1)c1cccc(Br)c1	none
CCOc1ccccc1NC(=O)CCS(=O)(=O)c1cccs1	Shiga inhibitor 125.6 | CHX counter-2 inactive
COc1cc([N+](=O)[O-])ccc1NC(=O)CCCOc1cc(C)ccc1C	Pf growth 96h inconclusive
O=C(Nc1ccccc1)c1ccc[nH]1	Shiga inhibitor 39.6 | CHX counter-2 inactive
O=c1c2ccccc2sc2nc(C3CCCCC3)n(Cc3ccco3)c(=O)c12	Shiga inhibitor 24, Pf growth 96h 6.6µM, Pf growth 48h 1.7µM | CHX counter-2 inactive
Cc1ccc(-n2nc3c(c2NC(=O)c2ccco2)CS(=O)(=O)C3)c(C)c1	Pf growth 96h inconclusive
Cc1ccccc1OCCCN1C(=O)C(=O)c2cccc(C)c21	Shiga inhibitor 27.9, AMA1 RON2 block 15.8µM, Pf growth 48h inconclusive | CHX counter-2 inactive
N#Cc1ccc(N=c2ssnc2Cl)cc1	Shiga inhibitor 28.0, Pf growth 96h 11.7µM! | CHX counter-2 inactive
COc1ccc(C)cc1NC(=O)c1ccc(S(=O)(=O)N2CCCCC2)cc1	Shiga inhibitor 25.2, Pf growth 48h inconclusive | CHX counter-2 inactive
CCN(CC)C(=O)C1=C(C)N(Cc2ccc(OC)cc2)C(=O)C(CC(=O)NC(c2ccccc2)c2ccccc2)C1 (stereo not drawn)	none (no result: Shiga inhibitor, CHX counter-1, Pf growth 96h, SARS PLpro yeast, Pf growth 48h)
COc1ccc(Cl)cc1NC(=S)N1CCC(c2ccc(C)cc2)C1 (stereo not drawn)	Pf growth 48h inconclusive
COc1ccccc1CNc1nc2ccccc2n1CCN1CCCCC1	Shiga inhibitor 66, Pf growth 96h inconclusive, Pf growth 48h inconclusive | CHX counter-2 inactive
Cc1nnc(N2C(=O)C(=O)/C(=C(/O)c3ccc4c(c3)OCCO4)C2c2ccc([N+](=O)[O-])cc2)s1 (stereo not drawn)	Shiga inhibitor 44, Pf growth 96h inconclusive (no result: AMA1 RON2 block) | CHX counter-2 inactive
CN1CCN(C(=O)c2ccc(-n3cccc3)cc2)CC1	Shiga inhibitor 32 | CHX counter-2 inactive
CC1CCN(C(=O)c2ccc([N+](=O)[O-])o2)CC1	Pf growth 48h inconclusive
O=C(CN1C(=O)CN=C(c2ccccc2)c2ccccc21)NCc1ccco1	Shiga inhibitor 43.7, Pf growth 96h inconclusive | CHX counter-2 inactive
CCN(CC)C(=O)CCCc1c[nH]c2ccccc12	Shiga inhibitor 52 | CHX counter-2 inactive
O=C(CC(c1ccccc1)c1cc(Cl)ccc1O)N1CCCC1 (stereo not drawn)	Shiga inhibitor 56.7, Pf growth 96h inconclusive, Pf growth 48h inconclusive | CHX counter-2 inactive
COc1ccc(NC(=O)c2ccccc2[N+](=O)[O-])cc1	Shiga inhibitor 40, Pf growth 96h inconclusive | CHX counter-2 inactive
N/C(=N\OCc1ccc([N+](=O)[O-])cc1)c1ccccn1	none
NC(=O)[C@@H]1CCCN1C(=O)c1ccc2nc(Cc3cccc(Cl)c3)oc2c1	Shiga inhibitor 24, Pf growth 96h 10µM | CHX counter-2 inactive
CC(=O)c1c(C)[nH]c(C(=O)OCC(=O)Nc2cc(S(=O)(=O)N3CCCC3)ccc2Cl)c1C	none
CCOC(=O)C1CCCN(C(=O)c2cc(Nc3ccc(OC)c(OC)c3)nc3ccccc23)C1 (stereo not drawn)	Shiga inhibitor 38, Pf growth 96h inconclusive, Pf growth 48h inconclusive | CHX counter-2 inactive
CCN1CCN(C(=O)c2ccc3c(=O)n(CCC4=CCCCC4)c(=O)[nH]c3c2)CC1	Shiga inhibitor 29, Pf growth 48h inconclusive | CHX counter-2 inconclusive
COc1cccc(OCCCCSc2ncccn2)c1	Pf growth 96h inconclusive
O=C(N1CCCCC1)C12CC3CC(CC(C3)C1)C2	Pf growth 96h inconclusive
CCn1c(SCC(=O)O)nnc1-c1ccc2[nH]c(C)c(C)c2c1	Shiga inhibitor 26.7 | CHX counter-2 inactive
O=c1c(CN2CCN(Cc3ccccc3F)C(CCO)C2)coc2ccccc12 (stereo not drawn)	Pf growth 96h inconclusive
CC(Oc1cc(F)ccc1[N+](=O)[O-])C(=O)N(C)CC(=O)Nc1ccccc1C(F)(F)F (stereo not drawn)	none
Cc1cccc(C)c1OCc1cc(C(=O)N2CCC[C@H]2C(N)=O)no1	none
Cc1ccc(NC(=O)c2cc(S(=O)(=O)N3CCCCC3)ccc2N2CCOCC2)cc1F	Shiga inhibitor 31, Pf growth 48h 12µM (no result: Pf growth 96h) | CHX counter-2 inactive
O=C(NCCc1csc(-c2cccnc2)n1)c1ccc(Cl)cc1	Shiga inhibitor 21, Pf growth 96h inconclusive | CHX counter-2 inconclusive
Fc1ccc(/C=N/n2cnn(Cc3ccccc3Cl)c2=S)cc1	none
CCC(=O)N1CCN(c2ccccc2NC(=O)c2ccc([N+](=O)[O-])o2)CC1	Shiga inhibitor 54.8, Pf growth 48h inconclusive | CHX counter-2 inconclusive
COc1ccc(C2=NOC(C(=O)NC(C)C)C2)cc1 (stereo not drawn)	Shiga inhibitor 25.9, Pf growth 96h inconclusive | CHX counter-2 inactive
O=C(COCc1cc(-c2ccc3c(c2)OCO3)on1)N1CCN(c2ccccc2)CC1	Shiga inhibitor 40, Pf growth 96h 10µM | CHX counter-2 inactive
COc1ccc(Cc2nnc(NC(=O)CS(=O)(=O)c3ccccc3)s2)cc1OC	none
